Assay results from PubChem BioAssay AID2158 (National Center for Advancing Translational Sciences (NCATS), 2009).
Results filed as inconclusive are left out. A number with no mark means an inactive call. Calls of active or inactive are those of the source. The call rests on the fitted dose curve; in most records, active means well fitted inhibition curve with a large enough effect; inconclusive means small, poorly fitted or top-dose-only effect; inactive means no such curve, though single readings can be large or run the other way.

Target: Cruzipain (Trypanosoma cruzi) (UniProt P25779)
Assay: Confirmation qHTS Assay for Inhibitors of Cruzain; further: nearly all actives have a fitted effect of over 40% in size;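 on activity change, negative = inhibition: plate controls were uninhibited enzyme control for no effect and buffer wells lacking enzyme for full effect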
Conditions: purified cruzain, Z-FR-AMC fluorescence, 0.01% Triton
Method in brief: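 Purified cruzain, 1.5 nM, pre-incubated 15 min at room temperature with compound in 100 mM sodium acetate pH 5.5, 5 mM DTT, 0.01% Triton X-100. Then 2 uM Z-FR-AMC added; AMC fluorescence (ex 360/em 450 nm) increase over 60 s gave reaction progress.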
Potency means the concentration at half of the fitted maximal effect.

Sequence of Cruzipain (Trypanosoma cruzi) (P25779 123-467 limits assumed): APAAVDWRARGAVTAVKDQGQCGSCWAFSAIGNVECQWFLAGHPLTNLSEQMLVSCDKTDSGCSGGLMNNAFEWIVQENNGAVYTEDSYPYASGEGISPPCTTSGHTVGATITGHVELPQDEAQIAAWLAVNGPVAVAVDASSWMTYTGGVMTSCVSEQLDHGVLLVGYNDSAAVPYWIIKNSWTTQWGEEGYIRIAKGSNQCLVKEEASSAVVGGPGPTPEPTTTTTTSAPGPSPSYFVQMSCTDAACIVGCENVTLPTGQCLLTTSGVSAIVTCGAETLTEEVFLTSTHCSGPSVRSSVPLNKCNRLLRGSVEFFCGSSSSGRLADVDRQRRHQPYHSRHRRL

| Structure (SMILES) | activity change, negative = inhibition | Potency |
| --- | --- | --- |
| CCc1ccc(OCCCn2c(CCCNC(=O)C3CCCCC3)nc3ccccc32)cc1 | -18.8% | – |
| NC(N)=NCCC[C@H](NC(=O)CNC(=O)c1ccccc1)C(=O)Nc1cc(C(F)(F)F)ccc1Cl | -8.36% | – |
| CCc1ccc(NC(=O)Cn2c(SCc3ccc(C)cc3)nc3ccncc32)cc1 | -7.51% | – |
| COc1ccc(C)cc1NC(=O)C(OC(=O)CNC(=O)c1ccccc1)c1ccccc1 (stereo not drawn) | – | 8.91 µM (active) |
| CC(C)CC(=O)OC1C(N2CCOCC2)c2c(ccc(/C=C/C(=O)N3CCOCC3)c2O)OC1(C)C (stereo not drawn) | -26% | – |
| COc1ccc(/C=N/NC(=O)c2ccc(Br)cc2)cc1Cn1cc(Cl)cn1 | -13.6% | – |
| CCc1ccc2[nH]c(=O)c(CN(Cc3ccccc3)Cc3nnnn3C(C)(C)C)cc2c1 | -22.1% | – |
| Cc1ccc(Cn2c(CCNC(=O)c3cccc(C)c3)nc3ccccc32)cc1 | – | 2.82 µM (active) |
| Cn1nc(-c2ccncc2)nc2c(=O)n(C)c(=O)nc1-2 | – | 0.891 µM (active) |
| CCCCNC(=O)C(CC)n1c(SCc2cccc(F)c2)nc2ccncc21 (stereo not drawn) | -13.4% | – |
| Cc1ccccc1Nc1nc(C#N)nc(NC2CCCC2)n1 | – | 0.708 µM (active) |
| CCN(c1ccccc1)c1nc(C#N)nc(N(CC)c2ccccc2)n1 | – | 5.01 µM (active) |
| O=C(NCCc1nc2ccccc2n1CCCOc1ccccc1Cl)C1CCCCC1 | – | 1.58 µM (active) |
| O=C(CNC(=O)c1ccc(Cl)cc1)OC(C(=O)Nc1cc(C(F)(F)F)ccc1Cl)c1ccccc1 (stereo not drawn) | – | 10 µM (active) |
| COC(=O)CCC(C)C1CCC2C3C(O)C[C@@H]4CC(O)CC[C@@]4(C)C3CC(O)[C@]12C (stereo partly drawn) | -0.647% | – |
| O=C(CNC(=O)c1cccc2ccccc12)OC(C(=O)Nc1cc(C(F)(F)F)ccc1Cl)c1ccccc1 (stereo not drawn) | – | 12.6 µM (active) |
| COc1ccc2cc3cc(C(=O)NCCCN4CCOCC4)oc3nc2c1 | -114% | – |
| CNc1oc(Cc2ccccc2)nc1S(=O)(=O)c1ccccc1 | – | 7.08 µM (active) |
| CN(c1ccccc1)c1nc(C#N)nc(N2CCOCC2)n1 | – | 1.26 µM (active) |

| Structure (SMILES) | activity change, negative = inhibition | Potency |
| --- | --- | --- |
| O=c1cc(-c2ccccc2F)nc(-c2ccccc2F)o1 | -25.6% | – |
| C[C@H](CCC(=O)O)[C@H]1CC[C@@H]2[C@@H]3[C@@H](O)C[C@H]4C[C@@H](O)CC[C@@]4(C)[C@H]3CC[C@@]21C | 2.73% | – |
| Cc1ccc2[nH]c(=O)c(CN(Cc3ccccc3)Cc3nnnn3Cc3ccccc3)cc2c1 | -15.4% | – |
| O=C(Nc1ccc(-n2nncc2-c2ccccc2)cc1)c1ccccc1 | -9.78% | – |
| COc1ccc(NS(=O)(=O)c2cc(NC(=O)/C=C/c3ccccc3OC)ccc2N2CCCCC2)cc1 | 2.33% | – |
| CSc1nc(N(CCO)CCO)c2sc3nc(-c4ccco4)c4c(c3c2n1)CCC4 | – | 11.2 µM (active) |
| O=C(CNC(=O)c1ccccc1)OC(C(=O)Nc1cc([N+](=O)[O-])ccc1F)c1ccccc1 (stereo not drawn) | – | 12.6 µM (active) |
| COc1ccc(-c2cnnn2-c2ccc(NC(=O)/C=C/c3ccc(OC)c(OC)c3)cc2)cc1 | – | 15.8 µM (active) |
| COc1ccc(-c2nnc(NC(=O)c3ccc(S(=O)(=O)N4CCCc5ccccc54)cc3)o2)cc1 | -17.1% | – |
| O=C(NCc1ccc2c(c1)OCO2)c1ccc2c(c1)N(Cc1c(F)cccc1Cl)C(=O)c1ccccc1S2 | 3.42% | – |
| CCOC(=O)C(C(=O)OCC)N(C#N)c1nc(OC)nc(N(C)C)n1 | – | 15.8 µM (active) |
| Cc1ccc(OCCCCn2c(CCNC(=O)C3CCCCC3)nc3ccccc32)cc1 | – | 1.12 µM (active) |
| CC(C)C[C@H](N)c1nnc(S(=O)(=O)Cc2ccc(F)cc2)o1 | -25.7% | – |
| COC(=O)CCC(C)C1CCC2C3CC[C@H]4CC(O)CC[C@@]4(C)C3CC(O)[C@]12C (stereo partly drawn) | -8.27% | – |
| CCNc1nc(C#N)nc2c1ncn2-c1cccc(Cl)c1 | – | 0.0631 µM (active) |
| CC(C)(C)OC(=O)NCC(=O)NNC(=O)c1cc2ccccc2[nH]1 | -2.11% | – |
| O=C(NC(=S)Nc1nc(-c2cccc3ccccc23)cs1)c1cc2ccccc2o1 | -1.65% | – |
| c1ccc(CN(Cc2ccccc2)Cc2nnc(-c3cc4ccccc4[nH]3)s2)cc1 | -2.53% | – |
| NC(=S)N/N=C/c1ccc(-c2cc(Cl)ccc2Cl)o1 | – | 2 µM (active) |
